In the library only some 3.7% were active in any assay of this set; here they are far more common.
BoNT-F LC inh = BoNT/F light chain protease inhibitors, primary screen, biochemical, flow cytometry, MLPCN library. Multiplex microsphere protease cleavage assay. hit rate 0.22% among 360,000. inhibition, % at 10 µM. Botulinum neurotoxin type F light chain protease (Clostridium botulinum); in the data active = inhibition above about 35%, passing the limit was not always enough; inconclusive = no clear call, values can overlap the other calls
Anthrax LF prot = Bacillus anthracis LF protease inhibitors, primary screen, biochemical, multiplex microsphere, MLPCN library. inhibition, % at 10 µM. hit rate 0.12% among 360,000. multiplex microsphere protease cleavage assay
Target sequence (P15917 whole entry, looked up): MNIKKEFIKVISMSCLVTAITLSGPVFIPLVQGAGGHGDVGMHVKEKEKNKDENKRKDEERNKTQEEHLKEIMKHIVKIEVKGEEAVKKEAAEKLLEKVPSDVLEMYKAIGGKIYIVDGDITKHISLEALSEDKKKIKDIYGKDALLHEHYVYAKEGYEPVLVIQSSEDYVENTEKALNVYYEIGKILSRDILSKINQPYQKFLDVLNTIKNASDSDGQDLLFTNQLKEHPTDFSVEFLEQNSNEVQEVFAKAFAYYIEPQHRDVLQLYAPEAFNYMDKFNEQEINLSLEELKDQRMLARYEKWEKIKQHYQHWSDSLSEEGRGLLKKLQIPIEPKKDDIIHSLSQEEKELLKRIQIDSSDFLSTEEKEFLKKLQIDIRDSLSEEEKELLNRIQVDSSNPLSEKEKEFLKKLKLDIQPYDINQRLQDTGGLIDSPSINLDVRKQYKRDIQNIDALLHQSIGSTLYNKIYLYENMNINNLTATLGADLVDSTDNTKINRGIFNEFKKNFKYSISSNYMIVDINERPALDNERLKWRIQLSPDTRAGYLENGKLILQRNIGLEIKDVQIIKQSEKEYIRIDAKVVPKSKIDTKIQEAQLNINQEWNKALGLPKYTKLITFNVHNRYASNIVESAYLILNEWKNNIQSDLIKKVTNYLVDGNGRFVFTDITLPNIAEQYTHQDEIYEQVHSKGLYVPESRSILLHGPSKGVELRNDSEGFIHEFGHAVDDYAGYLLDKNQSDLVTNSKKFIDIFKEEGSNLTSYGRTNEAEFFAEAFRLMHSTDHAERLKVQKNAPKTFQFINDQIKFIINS
BoNT-A LC inh2 = BoNT/A light chain protease inhibitors, primary screen, biochemical, flow cytometry, MLPCN library. multiplex microsphere protease substrate cleavage. inhibition, % at 10 µM. hit rate 0.17% among 360,000. AID 588499, 2011
Bead autofluor = counter-screen for toxin protease inhibitors: compound fluorescence; compound autofluorescence counterscreen, microsphere flow cytometry; hits give high values; fluorescence intensity (test concentration not listed); hit rate 3.1% among 360,000; in the data active = fluorescence intensity above about 16000; inconclusive = no clear call, values can overlap the other calls
MazEF act = activators of E. coli MazEF toxin-antitoxin RNase, primary screen, biochemical, fluorescence, uHTS; FAM/BHQ RNA-DNA oligo cleavage fluorescence, 5 h; activation, % at 20 µM; hit rate 0.32% among 350,000; AID 504720, 2011; in the data active = activation above about 50%
Hits are given with their value. Cut-off read from the data, not from the text of the source, unless noted: active = inhibition above about 30%; inconclusive = no clear call, values can overlap the other calls; inactive = below that.

What do the screens show for `COc1ccc(-c2cnc(C(N)=O)c(=O)[nH]2)cc1`?
BoNT-F LC inh: inactive; Anthrax LF prot: inactive; BoNT-A LC inh2: inactive; Bead autofluor: inactive; MazEF act: inactive

How did Cc1cc2c(n1-c1ccc(Br)cc1)CC(C)(C)CC2=O do in these assays?
BoNT-F LC inh: inactive; Anthrax LF prot: inactive; BoNT-A LC inh2: inactive; Bead autofluor: 16349; MazEF act: inactive

What do the screens show for `CC1(C(=O)Nc2ccc(Cl)c(Cl)c2)CCN1CCc1ccccc1` (configuration not stated)?
BoNT-F LC inh: inactive; Anthrax LF prot: inactive; BoNT-A LC inh2: inactive; Bead autofluor: inactive

How did COc1ccc(-c2cc(C(=O)N3CCCCC3)no2)cc1OC do in these assays?
BoNT-F LC inh: inactive; Anthrax LF prot: inactive; BoNT-A LC inh2: inactive; Bead autofluor: 23544; MazEF act: inactive

How did O=C(COc1cc2oc(=O)c3c(c2cc1Cl)CCC3)NCc1ccncc1 do in these assays?
BoNT-F LC inh: inactive; Anthrax LF prot: inactive; BoNT-A LC inh2: inactive; Bead autofluor: inactive; MazEF act: inactive

What do the screens show for `O=C(Nc1nccs1)Oc1ccccc1`?
BoNT-F LC inh: inactive; Anthrax LF prot: inactive; BoNT-A LC inh2: inconclusive; Bead autofluor: 20333; MazEF act: inactive

Results for Cc1cccc(C)c1C(O)c1ncc(-c2cccc(F)c2)[nH]1 (configuration not stated) ?
BoNT-F LC inh: inactive; Anthrax LF prot: inactive; BoNT-A LC inh2: inactive; Bead autofluor: inactive

Results for Oc1ccccc1NCC(O)Cn1ccc2ccccc21 (configuration not stated) ?
BoNT-F LC inh: inactive; Anthrax LF prot: inactive; BoNT-A LC inh2: inconclusive; Bead autofluor: 22217; MazEF act: inactive

Results for COc1ccc(CNC(=O)c2sc(=S)n(-c3ccc(OC)cc3)c2N)cc1 ?
BoNT-F LC inh: inactive; Anthrax LF prot: inactive; BoNT-A LC inh2: inactive; Bead autofluor: 19355; MazEF act: inactive

What do the screens show for `Cc1cc(Cl)c2c(c1)[C@]1(C(=O)N2)[C@@H]2C(=O)N(Cc3ccccc3)C(=O)[C@@H]2[C@@H]2CCCN21`?
BoNT-F LC inh: inactive; Anthrax LF prot: inactive; BoNT-A LC inh2: inactive; Bead autofluor: inactive; MazEF act: inactive

How did O=C(CNS(=O)(=O)c1ccccc1)OCC(=O)c1ccc(OC(=O)c2ccccc2)cc1 do in these assays?
BoNT-F LC inh: inactive; Anthrax LF prot: inactive; BoNT-A LC inh2: inconclusive; Bead autofluor: 21032; MazEF act: inactive

What do the screens show for `Cc1nnsc1C(=O)Nc1ccc(Cl)cc1`?
BoNT-F LC inh: inactive; Anthrax LF prot: inactive; BoNT-A LC inh2: inactive; Bead autofluor: 21839; MazEF act: inactive

What do the screens show for `Cc1nnc(SCc2c(Cl)cccc2Cl)s1`?
BoNT-F LC inh: inactive; Anthrax LF prot: inactive; BoNT-A LC inh2: inactive; Bead autofluor: inactive; MazEF act: inactive

How did CN1C(=O)C2(Nc3ccccc3-c3nc4ccccc4n32)c2ccccc21 (configuration not stated) do in these assays?
BoNT-F LC inh: inactive; Anthrax LF prot: inactive; BoNT-A LC inh2: inactive; Bead autofluor: 23406; MazEF act: inactive

Results for CCCCn1c(SCC(=O)NCc2ccco2)nc2c(sc3ccccc32)c1=O ?
BoNT-F LC inh: inactive; Anthrax LF prot: inactive; BoNT-A LC inh2: inconclusive; Bead autofluor: 22504; MazEF act: inactive

How did C[C@H](CO)N1C[C@H](C)[C@@H](CN(C)S(=O)(=O)c2ccc(F)cc2)Oc2ccc(NC(=O)NC3CCCCC3)cc2C1=O do in these assays?
BoNT-F LC inh: inactive; Anthrax LF prot: inactive; BoNT-A LC inh2: inactive; Bead autofluor: inactive; MazEF act: inactive

How did COc1cccc(COC(=O)C(Cc2ccccc2)NC(=O)c2ccco2)c1 (configuration not stated) do in these assays?
BoNT-F LC inh: inactive; Anthrax LF prot: inactive; BoNT-A LC inh2: inactive; Bead autofluor: inactive; MazEF act: inactive

How did COc1ccc(Oc2nc3ccccc3nc2C(F)(F)F)cc1 do in these assays?
BoNT-F LC inh: inactive; Anthrax LF prot: inactive; BoNT-A LC inh2: inactive; Bead autofluor: 23577; MazEF act: inactive

How did Cc1nc(Nc2ccncc2)c2oc3ccccc3c2n1 do in these assays?
BoNT-F LC inh: inactive; Anthrax LF prot: inactive; BoNT-A LC inh2: inactive; Bead autofluor: inactive; MazEF act: inactive

What do the screens show for `NC(=O)CSc1nnc(-c2cnccn2)n1-c1ccccc1`?
BoNT-F LC inh: inactive; Anthrax LF prot: inactive; BoNT-A LC inh2: inactive; Bead autofluor: inactive; MazEF act: inactive

What do the screens show for `COc1ccc2[nH]c3c(=O)n(CCCCC(=O)NCCN4CCCC4)c(=S)[nH]c3c2c1`?
BoNT-F LC inh: inactive; Anthrax LF prot: inactive; BoNT-A LC inh2: inactive; Bead autofluor: 17189; MazEF act: inactive

How did COc1ccc2ccccc2c1CN1CCN(C)CC1 do in these assays?
BoNT-F LC inh: inactive; Anthrax LF prot: inactive; BoNT-A LC inh2: inconclusive; Bead autofluor: 19346; MazEF act: inactive

Results for Cc1nc(NC(=S)NC(=O)c2cccs2)sc1C(=O)N(C)C ?
BoNT-F LC inh: inactive; Anthrax LF prot: inactive; BoNT-A LC inh2: inactive; Bead autofluor: 22794; MazEF act: inactive

Results for COc1ccc(OC)c(NC(=O)C2C3C=CC(C3)C2C(=O)NCc2ccccn2)c1 (configuration not stated) ?
BoNT-F LC inh: inactive; Anthrax LF prot: inactive; BoNT-A LC inh2: inactive; Bead autofluor: 21062; MazEF act: inactive

Results for CCCc1cc(=O)[nH]c(SCc2ccc(Cl)cc2)n1 ?
BoNT-F LC inh: inactive; Anthrax LF prot: inactive; BoNT-A LC inh2: inactive; Bead autofluor: inactive; MazEF act: inactive

What do the screens show for `COc1cccc(NS(=O)(=O)c2c(C)cc(C)cc2C)c1`?
BoNT-F LC inh: inactive; Anthrax LF prot: inactive; BoNT-A LC inh2: inactive; Bead autofluor: 20856; MazEF act: inactive

What do the screens show for `C=CCNC(=O)c1cc2cc(Cl)ccc2nc1N`?
BoNT-F LC inh: inactive; Anthrax LF prot: inactive; BoNT-A LC inh2: inactive; Bead autofluor: inactive

Results for COc1ccc(CNC(=O)Cn2nc(C(F)(F)F)c3c2CCC3)cc1 ?
BoNT-F LC inh: inactive; Anthrax LF prot: inactive; BoNT-A LC inh2: inactive; Bead autofluor: inactive; MazEF act: inactive

How did COc1cc(S(=O)(=O)N2CCN(c3ccccc3F)CC2)ccc1Cl do in these assays?
BoNT-F LC inh: inactive; Anthrax LF prot: inactive; BoNT-A LC inh2: inactive; Bead autofluor: 20773; MazEF act: inactive

What do the screens show for `COc1ccc(S(=O)(=O)N2CCCCC2c2cc(C(=O)Nc3ccc(OC)cc3C)no2)cc1` (configuration not stated)?
BoNT-F LC inh: inactive; Anthrax LF prot: inactive; BoNT-A LC inh2: inactive; Bead autofluor: inactive

How did O=C(OCC(F)(F)C(F)F)c1ccccc1C(=O)Oc1ccc(F)cc1F do in these assays?
BoNT-F LC inh: inactive; Anthrax LF prot: inactive; BoNT-A LC inh2: inconclusive; Bead autofluor: 20051; MazEF act: inactive

How did COC(=O)N(C)C[C@H]1OCc2cnnn2CCCC(=O)N([C@H](C)CO)C[C@H]1C do in these assays?
BoNT-F LC inh: inactive; Anthrax LF prot: inactive; BoNT-A LC inh2: inactive; Bead autofluor: inactive; MazEF act: inactive
